In PubChem BioAssay (Tox21):
Inconclusive results are not listed. A call without a number means that no potency is given here. Active and inactive are the calls of the source. Unless noted, calls come from the whole dose curve; as a rule, active = well fitted cell-killing curve with a large enough effect in the repeat runs; inconclusive = weak or mixed curves, or effect the other way; inactive = no such curve, though single readings can be large or run the other way.

Assay: qHTS assay to identify small molecule antagonists of the peroxisome proliferator-activated receptor gamma (PPARg) signaling pathway - cell viability counter screen (AID 743194); note: nearly all actives have a fitted effect of over 55% in size
Conditions: PPARg-bla HEK293H viability, CellTiter-Glo luminescence, 17 h, co-treated with 50 nM rosiglitazone; series mostly up to 62.6 µM
Summary of the method: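 Cytotoxicity counter screen in PPARg-bla HEK293H cells, same wells as reporter assay. Compounds plus 50 nM rosiglitazone (final) for 17 h at 37 C, then viability read by CellTiter-Glo luminescence.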

Row | Structure (SMILES) | Potency | activity change, negative = cytotoxicity
1 | CC(C=O)Cc1ccc(C(C)C)cc1 (stereo not drawn) | inactive | 
2 | Cc1nccn1CC1CCc2c(c3ccccc3n2C)C1=O (stereo not drawn) | inactive | 
3 | CC(C)(O)Cc1ccccc1 | inactive | 
4 | CCOC(=O)[C@H](CCc1ccccc1)N[C@@H](C)C(=O)N1CCC[C@H]1C(=O)O | inactive | 
5 | COc1nc(C)nc(N)n1 | inactive | 
6 | C=C[Si](OC)(OC)OC | inactive | 
7 | CC/C=C\C#N | inactive | 
8 | COC(=O)CCCCCCCCC(=O)OC | inactive | 
9 | C#CC(C)(O)CC(C)C (stereo not drawn) | inactive | 
10 | CCC(=O)/C=C/c1ccc(OC)cc1 | inactive | 
11 | CN(C)CCOC(c1ccc(Cl)cc1)c1ccccn1 (stereo not drawn) | inactive | 
12 | NC(=O)c1ncn([C@@H]2O[C@H](CO)[C@@H](O)[C@H]2O)c1O | inactive | 
13 | CC(C)(C)CC(C)(C)N | inactive | 
14 | CC(=O)c1ccc(C)cc1 | inactive | 
15 | Cc1cc(C)cc(OCC2CNC(=O)O2)c1 (stereo not drawn) | inactive | 
16 | NCC[C@H](O)C(=O)N[C@@H]1C[C@H](N)[C@@H](O[C@H]2O[C@H](CN)[C@@H](O)[C@H](O)[C@H]2O)[C@H](O)[C@H]1O[C@H]1O[C@H](CO)[C@@H](O)[C@H](N)[C@H]1O |  | 0.328% [at 0.55 µM] (inactive)
17 | Nc1ccc2cc(S(=O)(=O)O)ccc2c1 | inactive | 

Row | Structure (SMILES) | Potency | activity change, negative = cytotoxicity
18 | CN1[C@@H]2CC[C@H]1CC(NC(=O)n1c(=O)[nH]c3ccccc31)C2 (stereo partly drawn) | inactive | 
19 | Cc1onc(-c2ccccc2)c1-c1ccc(S(N)(=O)=O)cc1 | inactive | 
20 | CC(C)c1cccc(C(C)C)c1N | inactive | 
21 | CCC(=O)Nc1cccc(N)c1 | inactive | 
22 | Cn1ccc2cc3c(cc21)CCN3C(=O)Nc1cccnc1 | inactive | 
23 | NC1CCN(c2cccc(Cl)n2)CC1 | inactive | 
24 | CC(C)CCOC(=O)CC(C)C | inactive | 
25 | CC1CCN(CCCC(=O)c2ccc(F)cc2)CC1 | inactive | 
26 | CC(C)=CC(=O)O | inactive | 
27 | Nc1cc(N)cc(C(=O)O)c1 | inactive | 
28 | CC(=O)CCc1ccc(O)cc1 | inactive | 
29 | Nc1ccn(C2CO[C@H](CO)O2)c(=O)n1 (stereo partly drawn) | inactive | 
30 | O=C(O)/C=C/c1ccc(Cn2ccnc2)cc1 | inactive | 
31 | CC12CCC(CC1=O)C2(C)C (stereo not drawn) | inactive | 
32 | OC[C@H]1O[C@@H]2O[C@H]3[C@H](O)[C@@H](O)[C@@H](O[C@H]4[C@H](O)[C@@H](O)[C@@H](O[C@H]5[C@H](O)[C@@H](O)[C@@H](O[C@H]6[C@H](O)[C@@H](O)[C@@H](O[C@H]7[C@H](O)[C@@H](O)[C@@H](O[C@H]8[C@H](O)[C@@H](O)[C@@H](O[C@H]9[C@H](O)[C@@H](O)[C@@H](O[C@H]1[C@H](O)[C@H]2O)O[C@@H]9CO)O[C@@H]8CO)O[C@@H]7CO)O[C@@H]6CO)O[C@@H]5CO)O[C@@H]4CO)O[C@@H]3CO | inactive | 
33 | NC(CS)C(=O)O (stereo not drawn) | inactive | 
34 | C1=C\CC/C=C\CC/C=C\CC/1 | inactive | 

Assay: qHTS assay for small molecule agonists of the antioxidant response element (ARE) signaling pathway (AID 743202; active = well fitted activation curve with a large enough effect in the signal ratio in the repeat runs, not every such curve was filed as active; the % refers to the signal ratio)
Conditions: HepG2 ARE-bla reporter, beta-lactamase FRET, 16 h; series mostly up to 73.3 µM
Summary of the method: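 HepG2 ARE-bla cells; 16 h treatment at 37 C; FRET-based beta-lactamase fluorescence read after 2 h substrate incubation at room temperature.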

Row | Structure (SMILES) | Potency | activation
35 | c1cc(CN2CCCCC2)cc(OCCCNc2nc3ccccc3s2)c1 | inactive | 
36 | CC(C=O)Cc1ccc(C(C)C)cc1 (stereo not drawn) | inactive | 
37 | Cc1nccn1CC1CCc2c(c3ccccc3n2C)C1=O (stereo not drawn) | inactive | 
38 | CC(C)(O)Cc1ccccc1 | inactive | 
39 | COc1nc(C)nc(N)n1 | inactive | 
40 | C=C[Si](OC)(OC)OC | inactive | 
41 | CC/C=C\C#N | inactive | 
42 | COC(=O)CCCCCCCCC(=O)OC | inactive | 
43 | C#CC(C)(O)CC(C)C (stereo not drawn) | inactive | 
44 | CCC(=O)/C=C/c1ccc(OC)cc1 | inactive | 
45 | CC(C)(C)CC(C)(C)N | inactive | 
46 | CC(=O)c1ccc(C)cc1 | inactive | 
47 | Cc1cc(C)cc(OCC2CNC(=O)O2)c1 (stereo not drawn) | inactive | 
48 | NCC[C@H](O)C(=O)N[C@@H]1C[C@H](N)[C@@H](O[C@H]2O[C@H](CN)[C@@H](O)[C@H](O)[C@H]2O)[C@H](O)[C@H]1O[C@H]1O[C@H](CO)[C@@H](O)[C@H](N)[C@H]1O |  | 2.58% [at 0.756 µM] (inactive)
49 | Cc1onc(-c2ccccc2)c1-c1ccc(S(N)(=O)=O)cc1 | inactive | 
50 | CC(C)c1cccc(C(C)C)c1N | inactive | 
51 | Cn1ccc2cc3c(cc21)CCN3C(=O)Nc1cccnc1 | inactive | 
52 | NC1CCN(c2cccc(Cl)n2)CC1 | inactive | 
53 | CC(C)CCOC(=O)CC(C)C | inactive | 
54 | CC1CCN(CCCC(=O)c2ccc(F)cc2)CC1 | inactive | 
55 | CC(C)(O)C(=O)c1ccc(OCCO)cc1 | inactive | 
56 | CC(C)=CC(=O)O | inactive | 
57 | CC(=O)CCc1ccc(O)cc1 | inactive | 
58 | Nc1ccn(C2CO[C@H](CO)O2)c(=O)n1 (stereo partly drawn) | inactive | 
59 | O=C(O)/C=C/c1ccc(/C=C/C(=O)O)cc1 | inactive | 
60 | O=C(O)/C=C/c1ccc(Cn2ccnc2)cc1 | inactive | 
61 | CC12CCC(CC1=O)C2(C)C (stereo not drawn) | inactive | 
62 | OC[C@H]1O[C@@H]2O[C@H]3[C@H](O)[C@@H](O)[C@@H](O[C@H]4[C@H](O)[C@@H](O)[C@@H](O[C@H]5[C@H](O)[C@@H](O)[C@@H](O[C@H]6[C@H](O)[C@@H](O)[C@@H](O[C@H]7[C@H](O)[C@@H](O)[C@@H](O[C@H]8[C@H](O)[C@@H](O)[C@@H](O[C@H]9[C@H](O)[C@@H](O)[C@@H](O[C@H]1[C@H](O)[C@H]2O)O[C@@H]9CO)O[C@@H]8CO)O[C@@H]7CO)O[C@@H]6CO)O[C@@H]5CO)O[C@@H]4CO)O[C@@H]3CO | inactive | 
63 | C1=C\CC/C=C\CC/C=C\CC/1 | inactive | 
